According to PubChem BioAssay (Tox21):
Records with an inconclusive call do not appear. Calls of active or inactive are those of the source. The call rests on the fitted dose curve; in most records, active means well fitted curve in the direction sought with a large enough effect in the repeat runs; inconclusive means weak or mixed curves; inactive means no such curve, though single readings can be large; an effect the other way counts as inactive or inconclusive.

Key:
[1] = A CellTox Green Cytotoxicity Assay to monitor cytotoxicity in HepG2 cells - 16 hour (AID 1224876); conditions: CellTox Green fluorescence; series mostly up to 76.8 µM; further: nearly all actives have a fitted effect of over 45% in size
How it was run: (§1)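 Fluorescent DNA-binding dye, 600 HepG2 cells/well, 5 h preincubation then compound in DMSO; same plates read at 0–40 h, 37 C.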

[2] = qHTS RealTime-Glo MT Cell Viability Assay in HepG2 cells - 32 hour (AID 1224877); conditions: RealTime-Glo luminescence; series mostly up to 76.8 µM; further: nearly all actives have a fitted effect of over 55% in size
How it was run: (§2)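 HepG2 cells (600/well) were dispensed with RealTime-Glo reagents, incubated 5 h at 37 °C, then treated with compounds in DMSO for up to 40 h. Nonlytic NanoLuc luminescence reflecting viable cells was read at each stated time point.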

[3] = A CellTox Green Cytotoxicity Assay to monitor cytotoxicity in HepG2 cells - 40 hour (AID 1224879); conditions: CellTox Green fluorescence; series mostly up to 76.8 µM; further: nearly all actives have a fitted effect of over 40% in size
How it was run: as §1

[4] = qHTS RealTime-Glo MT Cell Viability Assay in HEK293 cells - 0 hour (AID 1224880); conditions: RealTime-Glo luminescence; series mostly up to 76.8 µM; further: top concentration of the series differs between compounds; nearly all actives have a fitted effect of over 45% in size
How it was run: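 Measured as luminescence from the same continuously cultured HEK293 wells at successive time points (0, 8, 16, 24, 32, 40 h) after compound addition. Reagent present from seeding; dosing at 5 h; incubation 37 C.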

[5] = A CellTox Green Cytotoxicity Assay to monitor cytotoxicity in HEK293 cells - 32 hour (AID 1224881); conditions: CellTox Green fluorescence; series mostly up to 76.8 µM; further: nearly all actives have a fitted effect of over 40% in size
How it was run: (§3)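 Homogeneous no-lysis format: HEK293 cell suspension mixed with CellTox Green reagent, seeded, incubated 5 h at 37 C/5% CO2, then dosed by pintool with compound in DMSO.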

[6] = A CellTox Green Cytotoxicity Assay to monitor cytotoxicity in HepG2 cells - 0 hour (AID 1224882); conditions: CellTox Green fluorescence; series mostly up to 76.8 µM; further: nearly all actives have a fitted effect of over 35% in size
How it was run: as §1

[7] = A CellTox Green Cytotoxicity Assay to monitor cytotoxicity in HepG2 cells - 32 hour (AID 1224883); conditions: CellTox Green fluorescence; series mostly up to 76.8 µM; further: nearly all actives have a fitted effect of over 50% in size
How it was run: as §1

[8] = A CellTox Green Cytotoxicity Assay to monitor cytotoxicity in HEK293 cells - 8 hour (AID 1224884); conditions: CellTox Green fluorescence; series mostly up to 76.8 µM; further: nearly all actives have a fitted effect of over 35% in size
How it was run: as §3

[9] = qHTS RealTime-Glo MT Cell Viability Assay in HepG2 cells - 16 hour (AID 1224885); conditions: RealTime-Glo luminescence; series mostly up to 76.8 µM; further: nearly all actives have a fitted effect of over 50% in size
How it was run: as §2

Measured: Potency

CCC12COCN1COC2
inactive: all assays above

COP(N)(=O)SC (configuration not stated)
not listed: [7]
inactive: all other assays above

CCc1cccc(C)c1N(C(=O)CCl)C(C)COC (configuration not stated)
inactive: all assays above

c1ccc2c(c1)oc1ccccc12
not listed: [3] | [7]
inactive: all other assays above

O=c1[nH]c2ccccc2c(=O)o1
not listed: [7]
inactive: all other assays above

[N-]=[N+]=[N-]
not listed: [7]
inactive: all other assays above

C#CCN(C)[C@H](C)Cc1ccccc1
not listed: [7]
inactive: all other assays above
